# LEDGF integ inh: blockers of LEDGF/p75-dependent integrase strand transfer – biochemical, TR-FRET, high throughput, primary screen; HIV-1 integrase (with human LEDGF/p75); TR-FRET IN-LEDGF/p75 DNA integration, Eu/Cy5; AID 743269, 2014; inhibition, % at 3.7 µM; 370,000 tested, 0.64% active;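 active = inhibition above the screen-wide mean plus 3 SD, cut at about 13% in these data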;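 note: signal is the Cy5 over europium emission ratio at 671 and 618 nm; 0% = plate median of compound wells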
# PLC-beta3 inh: human PLC-beta3 inhibitors, primary screen, biochemical, fluorescence; 1-phosphatidylinositol 4,5-bisphosphate phosphodiesterase beta-3 (Homo sapiens), Q01970; inhibition, % at 12.2 µM; 370,000 tested, 0.18% active; Purified PLC-beta3, fluorogenic substrate; in the data active = inhibition above about 11%;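 note: 0% = median of compound wells on plate and 100% = full blocker control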
# MBD2 inh: inhibitors of MBD2 binding to methylated DNA, primary screen, biochemical, TR-FRET, DNA-binding domain, human | AID 686964, 2013 | inhibition, % at 4.4 µM | 370,000 tested, 0.31% active | MBD2 binding to methylated oligonucleotide | Methyl-CpG-binding domain protein 2 (Homo sapiens), Q9UBB5; in the data active = inhibition above about 13%
# Target sequence (Q9UBB5 whole entry, looked up, the tested form may be a part): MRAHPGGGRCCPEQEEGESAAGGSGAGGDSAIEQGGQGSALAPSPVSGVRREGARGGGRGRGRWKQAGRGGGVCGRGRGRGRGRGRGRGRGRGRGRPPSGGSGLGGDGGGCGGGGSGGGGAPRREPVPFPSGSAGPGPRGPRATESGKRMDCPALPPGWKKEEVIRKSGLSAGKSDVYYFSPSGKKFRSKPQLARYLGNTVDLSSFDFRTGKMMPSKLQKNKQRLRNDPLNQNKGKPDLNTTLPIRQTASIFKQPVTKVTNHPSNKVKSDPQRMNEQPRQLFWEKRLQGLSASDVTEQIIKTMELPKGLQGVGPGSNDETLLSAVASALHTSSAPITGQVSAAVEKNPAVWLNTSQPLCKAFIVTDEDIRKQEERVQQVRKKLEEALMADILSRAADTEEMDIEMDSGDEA
# UHRF1 binding: UHRF1 methylated DNA binding inhibitors, primary screen, counter-screen for MBD2 inhibitor project, biochemical, TR-FRET, human UHRF1, single concentration; 370,000 tested, 0.75% active; inhibition, % at 4.4 µM; UHRF1 binding to methylated oligo; AID 687016, 2013; E3 ubiquitin-protein ligase UHRF1 (Homo sapiens), Q96T88; in the data active = inhibition above about 21%;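 note: UHRF1 SRA domain binding a hemimethylated CpG hairpin DNA probe; 0% = median of test compound wells and 100% = reference inhibitor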
# PLCg1 inh: PLC-gamma1 enzyme inhibitors, primary screen, biochemical, fluorescence, purified enzyme. 370,000 tested, 0.84% active. fluorogenic substrate. inhibition, % at 12.2 µM. AID 720700, 2013. 1-phosphatidylinositol 4,5-bisphosphate phosphodiesterase gamma-1 (Homo sapiens), P19174; in the data active = inhibition above about 9.5%
# IN multimer act: HIV-1 IN multimer formation enhancers, counter-screen for LEDGF/p75 integration inhibitor project, biochemical, TR-FRET; shares compounds with LEDGF integ inh; TR-FRET HIV-1 integrase multimerization; activation, % at 7.7 µM; 2,000 tested, 17% active; AID 1053131, 2014; in the data active = activation above about 8.9%
# TRFRET interf: TR-FRET optical interference artefacts, confirmation, artefact control for LEDGF/p75-dependent integration inhibitor project, biochemical, HIV-1 IN multimerization; inhibition, % at 7.7 µM; shares compounds with LEDGF integ inh; 2,000 tested, under 10 active; TR-FRET optical interference counterscreen;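 active = inhibition above the mean over all tested compounds plus 3 SD, which no compound reached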;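 note: 0% = integrase with antibodies and DMSO and 100% = antibodies without integrase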
# LEDGF integ conf: inhibitors of HIV-1 IN-LEDGF/p75 DNA integration, confirmation, biochemical, TR-FRET | AID 1053136, 2014 | 2,000 tested, 36% active | TR-FRET LEDGF/p75-dependent HIV-1 integration | shares compounds with LEDGF integ inh | inhibition, % at 3.7 µM; in the data active = inhibition above about 14%
# An asterisk follows results filed as active; i = inactive; / = no result shown. Sampled rows, rich in hits. Any-hit rate of the full collection: about 2.4%.
SMILES,LEDGF integ inh,PLC-beta3 inh,MBD2 inh,UHRF1 binding,PLCg1 inh,IN multimer act,TRFRET interf,LEDGF integ conf
Cc1ccc(S(=O)(=O)NCC(=O)OC(C)C(=O)c2ccccc2)cc1 (stereo not drawn),22.6*,-0.4,-3.6,-3.9,-2.6,0.3,-1.4,-2.6
Cc1noc(C)c1COc1ccccc1C(=O)N1CCN(S(=O)(=O)c2ccccc2Br)CC1,0.7,-4.9,-9.6,-3.5,-0.3,/,/,/
CCCCCCCCN1C(=O)[C@H](CC(=O)NCc2ccccc2)C[C@@]2(C(=O)OCC)CCCC=C12,-3.1,2.4,-0.9,0.7,0.9,/,/,/
CCCCNC(=O)CCC(=O)NNc1nc2ccccc2c2nc(-c3ccccc3)nn12,0.6,-1.2,2.3,-4.6,-0.1,/,/,/
CC(=C1N=C(c2ccccc2)OC1=O)c1cccs1,19.4*,4.2,0.7,4.2,4.2,0.0,0.0,-1.8
CCc1nnc(N/N=C/c2ccccc2F)n1N,58.3*,0.7,1.0,8.0,3.8,-0.5,1.6,0.1
COc1ccc(Cl)cc1NC(=O)NNC(=O)C(=O)Nc1ccc(F)cc1,64.9*,-6.7,-0.2,-2.3,-4.4,-0.4,1.9,4.0
COC(=O)CCC[C@H](C)[C@@H](NS(=O)(=O)c1ccc(C)cc1)C(C)(C)C,40.5*,-1.6,9.3,0.7,-1.7,0.5,-2.4,-5.4
Cc1nnc(NC(=O)c2cc(-c3ccco3)nc3ccccc23)s1,16.4*,i,6.5,25.8*,i,3.4,-16.9,29.5*
COc1ccc(CCNC(=O)Nc2nnc([C@@H]3C[C@H](O)[C@@H](CO)O3)s2)cc1OC,-0.7,0.5,7.8,-0.1,1.7,/,/,/
O=C1C=C(Nc2cccc(O)c2)CC(c2ccco2)C1 (stereo not drawn),14.0*,-232.0,-6.4,-1.8,-196.9,-0.6,3.1,7.5
C[C@@H]1CN([C@@H](C)CO)C(=O)CCCn2nncc2CO[C@@H]1CN(C)C(=O)OCc1ccccc1,0.6,-1.9,5.4,4.0,-1.9,/,/,/
CC(C)COCc1ccc(O)c2ncccc12,-2.1,-2.3,-2.0,13.9,-2.5,/,/,/
CCN(CC)C(=O)[C@H]1C[C@H](CC(=O)NCc2ccco2)C(=O)N2CCc3c([nH]c4cc(-c5ccco5)ccc34)[C@]12C,16.9*,i,-3.3,-1.0,i,0.2,-0.9,-1.9
O=C(Nc1ccccc1)c1cc([N+](=O)[O-])ccc1Cl,4.2,1.5,1.0,-4.5,-0.7,/,/,/
CCCCNC(=O)C[C@H]1C[C@@]2(C(=O)OC)C(=C[C@H](C3CCCC3)O[C@@H]2C)N(CCc2ccc(OC)c(OC)c2)C1=O,2.2,1.0,3.7,-1.5,0.8,/,/,/
CC1OC(OCC2OC(Oc3c(-c4ccc(O)cc4)oc4cc(O)cc(O)c4c3=O)C(O)C(O)C2O)C(O)C(O)C1O (stereo not drawn),16.7*,2.6,-5.9,4.1,-2.0,30.1*,-151.6,47.1*
CSc1nc(SCCO)c2sc3nc(-c4ccco4)c4c(c3c2n1)CC(C)(C)OC4,7.8,-54.1,8.1,3.2,-42.5,/,/,/
COC(=O)c1ccc2nc(-c3cccc(Br)c3)c(Cc3cccc(F)c3)n2c1,-2.4,-3.2,-0.8,4.1,-1.6,/,/,/
COC(=O)[C@]12C[C@H](CC(=O)N3CCN(C(=O)C4CC4)CC3)C(=O)N(Cc3ccccc3)C1=C[C@H](COCc1ccccc1)O[C@@H]2C,1.0,0.8,5.1,-1.2,3.2,/,/,/
O=S1(=O)CC(N2CCN(CCO)CC2)CN1Cc1ccccc1 (stereo not drawn),35.4*,-0.5,-7.0,-0.6,0.7,1.1,-3.8,-1.0
CCCNC(=O)c1ccc2nc(-c3ccccc3)c(-c3ccccc3)nc2c1,-2.1,-17.9,-4.5,-0.3,-17.3,/,/,/
Cc1ccc(/C=C/C(=O)N2CCCN(C(=O)/C=C/c3ccc(C)cc3)CC2)cc1,0.8,-3.7,1.4,-0.9,-4.3,/,/,/
C/C=C/C=C/C(=O)[C@@H]1[C@@H]([C@]2(C)OC(=O)C(C)=C2O)[C@H]2/C(=C(O)/C=C/C=C/C)C(=O)[C@]1(C)C(=O)C2(C)O (stereo partly drawn),45.4*,-15.6,12.7,48.5*,-13.0,4.6,-23.1,77.7*
NC(c1csc(Nc2cc(Oc3ccccc3)ncn2)n1)C1CCCCC1 (stereo not drawn),13.4*,0.1,-7.4,-1.8,3.3,-0.1,0.7,-6.7
SMILES,LEDGF integ inh,PLC-beta3 inh,MBD2 inh,UHRF1 binding,PLCg1 inh,IN multimer act,TRFRET interf,LEDGF integ conf
COC(=O)[C@]12C[C@H](CC(=O)NCc3cccc4ccccc34)C(=O)N(Cc3ccco3)C1=C[C@H](C(C)(C)C)O[C@@H]2C,-0.9,-2.2,0.7,-1.9,0.5,/,/,/
C=CCc1cc(C=Nc2ccc(N3CCOCC3)cc2)cc(OCC)c1O,24.6*,-29.0,-2.6,1.8,-18.7,4.7,-16.8,-14.2
O=C1C=CC2=C3c4cc(O)c(O)cc4CC3(O)COC2=C1O (stereo not drawn),89.9*,5.8,35.2*,55.7*,16.3*,68.0*,-342.5,93.2*
O=C1S/C(=C\C=C\c2ccco2)C(=O)N1c1ccc(O)cc1,30.5*,-18.0,4.5,9.6,-2.4,16.9*,-60.0,28.3*
COC(=O)C1CN(C2CC2)CCS(=O)(=O)N1Cc1cn(Cc2ccccc2)nn1 (stereo not drawn),6.9,-2.4,12.4,12.3,0.7,/,/,/
COc1ccc(Cn2cc(COC(=O)NCCc3c[nH]c4ccccc34)nn2)cc1,-2.2,-3.0,3.6,-1.6,0.3,/,/,/
CC(C)CNS(=O)(=O)c1ccc(CCC(=O)N2CCN(c3ccc(F)cc3)CC2)cc1,-1.8,-0.6,-3.1,-1.3,-1.0,/,/,/
CCCn1c(SCC(=O)N2CCN(C(C)=O)CC2)nc2sc3c(c2c1=O)CCC3,4.3,-0.4,-3.8,-0.7,2.7,/,/,/
COC(=O)[C@@]12C[C@@H](CC(=O)N3CCN(C(=O)c4ccco4)CC3)C(=O)N(Cc3cccc4ccccc34)C1=CCC(C)(C)C2,21.5*,-1.6,-0.9,-1.3,1.5,1.8,-9.1,-7.5
